Source: PubChem BioAssay AID485297 (National Center for Advancing Translational Sciences (NCATS), 2010)
The campaign covered roughly 320,000 compounds. About 9,100 (2.8%) were called active. Not shown: some 3% with an inconclusive outcome. The sample holds actives, similar compounds and a random draw of the others, so the mix is not that of the screen. Calls come from the whole dose curve; as a rule, active = well fitted activation curve with a large enough effect; inconclusive = small, poorly fitted or top-dose-only effect; inactive = no such curve, though single readings can be large or run the other way.

assay: qHTS Assay for Rab9 Promoter Activators; conditions: Huh7 Rab9 promoter-luciferase reporter, luminescence, 24 h; series mostly up to 9.22 µM; activation, negative = inhibition: at the top concentration; note: nearly all actives have a fitted effect of over 60% in size; for activation, negative = inhibition: % of control where 0% means no effect
Summary of the method: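 Huh7 reporter line, Rab9 promoter upstream of luciferase. Compound exposure 24 h at 37 °C in reduced-serum medium with 10% FBS. Read-out: luminescence.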
Potency is the fitted concentration of half-maximal effect.

| Structure (SMILES) | activation, negative = inhibition | Potency |
| --- | --- | --- |
| Cc1ccc(-c2cc(C(=O)N/N=C/C=C/c3ccco3)c3ccccc3n2)cc1C | 8.94% (inactive) |  |
| CC(=O)c1ccc(OCCCC(=O)Nc2ccc(C)c(S(=O)(=O)N3CCOCC3)c2)cc1 | -10.3% (inactive) |  |
| CN(C)S(=O)(=O)c1ccc2oc(SCC(=O)Nc3ccccc3F)nc2c1 |  | 1.41 µM (active) |
| CC(C)(CNC(=O)Cc1ccc(Cl)cc1Cl)N1CCOCC1 | -1.21% (inactive) |  |
| Cc1cccc(NC(=O)Nc2cccc(Oc3c(F)c(F)c(F)c(F)c3F)c2)c1 | -10.1% (inactive) |  |
| COc1ccc(OC)c(NC(=O)c2cnn(-c3ccccc3Cl)c2NC(=O)c2ccco2)c1 | 3.75% (inactive) |  |
| Cc1nn(-c2ccc([N+](=O)[O-])cc2)c(N)c1-c1ccccc1 |  | 1.26 µM (active) |
| Cc1onc(-c2ccccc2)c1C(=O)N1CCN(S(=O)(=O)c2ccccc2C(F)(F)F)CC1 | 1.61% (inactive) |  |
| Cc1ccc(-c2csc(NC(=O)C3=COCCO3)n2)cc1C | -1.89% (inactive) |  |
| Cc1ccc(NC(=O)c2cccs2)cc1S(=O)(=O)N(C)C | 17.2% (inactive) |  |
| CN(Cc1ccccc1)C(=O)c1ccc(COc2ccccc2)cc1 | -1.02% (inactive) |  |
| COc1ccc(OCCCC(=O)NCCc2ccccc2)cc1 | -0.814% (inactive) |  |
| Cc1ccccc1CC1(CO)CCCN(C(=O)c2cc(-c3ccccc3)no2)C1 (centres undefined) | -4.08% (inactive) |  |
| C(=N\Nc1ccc2ccccc2n1)/c1ccc2c(c1)OCO2 |  | 0.1 µM (active) |
| CC(C)(C)c1csc(NC2=NS(=O)(=O)c3ccccc32)n1 |  | 1.26 µM (active) |
| CC(=NCc1ccco1)C1=C(O)c2ccccc2C1=O | 27.3% (inactive) |  |
| OCCC1CN(Cc2cccn2-c2nccs2)CCN1CCc1ccccc1 (centres undefined) | -10.8% (inactive) |  |
| Cc1ccc(F)cc1S(=O)(=O)Nc1cccc(C(=O)N2CCCC(C(N)=O)C2)c1 (centres undefined) | -1.43% (inactive) |  |
| COc1ccccc1CNC(=O)COC(=O)c1sc(C)nc1C | -3.97% (inactive) |  |
| COc1ccc(-c2nn(-c3ccccc3)cc2/C=C\C(=O)Nc2ccc(C(=O)O)cc2)cc1 | -2.58% (inactive) |  |
| O=S(=O)(NC1CCCCC1)c1ccc(F)c2ccccc12 | -10.5% (inactive) |  |
| Cc1ccc(NC(=O)CN(C)C(=O)COC(=O)c2nccnc2N)cc1 | -6.5% (inactive) |  |
| COC(=O)Cc1[nH]n(-c2nc3ccccc3s2)c(=O)c1C(C)=Nc1ccc(OC)cc1 | -29.5% (inactive) |  |
| Cc1ccc(CNC(=O)c2cccc3c2C(=O)c2ccc(N4CCC(C)CC4)cc2S3(=O)=O)cc1 | 15.8% (inactive) |  |
| CS(=O)(=O)Nc1ccccc1C(=O)OCC(=O)NC1CC1 | -1.03% (inactive) |  |
| COc1ccc(-c2csc(-c3cccs3)n2)cc1OC |  | 1.78 µM (active) |
| COc1cccc(NC(=O)CSc2nnc(-c3cccnc3)o2)c1 | -3.19% (inactive) |  |
| COc1ccc(C(=O)CSc2nc(C)cc(C)n2)cc1[N+](=O)[O-] | -0.448% (inactive) |  |
| Cc1ccc(S(=O)(=O)N2CCN(C(=O)COC(=O)c3c(C)noc3C)CC2)c(C)c1 | -0.946% (inactive) |  |
